# Among all 360,000 compounds or so, about 680 (0.19%) were called active. What follows is part of a selection rich in actives, with near analogues and random picks from the rest. Unmarked numbers belong to inactive results. No stated cut-off is given here; in the data, active means inhibition above about 25%; inactive means the rest.
# Biological target: Arf-GAP with SH3 domain, ANK repeat and PH domain-containing protein 1 (Homo sapiens) (UniProt Q9ULH1)
# Test: inhibitors of human ASAP1 ArfGAP activity, primary screen, biochemical, fluorescence polarization (AID 624377);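 further: 0% = vehicle with enzyme and substrate and 100% = no enzyme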
# Details: ASAP1-stimulated ARF1 GTP hydrolysis, GDP FP detection; at 16.5 µM; hits give high values
# Sequence of Arf-GAP with SH3 domain, ANK repeat and PH domain-containing protein 1 (Homo sapiens) (Q9ULH1 325-724 limits assumed): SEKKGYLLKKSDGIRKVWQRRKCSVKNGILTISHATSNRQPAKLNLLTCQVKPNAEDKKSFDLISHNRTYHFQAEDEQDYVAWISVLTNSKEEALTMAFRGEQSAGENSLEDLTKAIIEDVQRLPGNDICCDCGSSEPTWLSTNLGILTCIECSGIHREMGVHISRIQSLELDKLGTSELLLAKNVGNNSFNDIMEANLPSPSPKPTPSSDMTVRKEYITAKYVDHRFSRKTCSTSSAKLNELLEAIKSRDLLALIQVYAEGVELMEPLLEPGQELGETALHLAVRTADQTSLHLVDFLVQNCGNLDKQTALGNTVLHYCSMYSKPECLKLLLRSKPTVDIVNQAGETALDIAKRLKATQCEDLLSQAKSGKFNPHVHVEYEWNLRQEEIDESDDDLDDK
row,Compound,inhibition
1,COc1ccc(-n2nnnc2SCC(=O)c2ccc(OC)c(OC)c2)cc1,27.3% (active)
2,O=C(N[C@H](C(=O)N1CCC[C@H]1C(=O)NCCc1ccccc1Cl)c1ccccc1)c1ccccc1,8.89%
3,Cc1ccc(C(=O)Nc2c(-c3ccccc3)[nH][nH]c2=O)cc1,-5.65%
4,COCCNC(=S)N(C)[C@H]1C[C@H]2c3[nH]c4ccccc4c3CCN2C[C@H]1[C@H](C)O,6.89%
5,CC(=O)Nc1cccc(-c2cc(NC(C)=O)c3ncc(-c4ccccc4)n3c2)c1,-3.7%
6,O=S1(=O)c2c(cccc2N2CCCCC2)O[C@H](COCc2ccccc2)CN1C1CC1,-0.37%
7,CCOC(=O)c1ccc(NC(=O)c2c(N)n(C)c(=O)[nH]c2=O)cc1,10.2%
8,Cc1ccc(N)cc1CN1CCN(c2ncc(Cc3ccccc3)cn2)CC1,12%
9,Cc1cccc(-n2ncc(Cl)c(Cl)c2=O)c1,24.7% (active)
10,CCc1c(-c2ccccc2OC)ncn1CCc1ccccc1OC,8.29%
11,COC(=O)C1=C(C)N(Cc2ccc(F)cc2)C(=S)NC1c1cccc(Cl)c1 (centres undefined),-11.5%
12,Clc1cccc2c1C1CC2CCN1Cc1ccccc1 (centres undefined),-8.11%
13,CCn1c2ccccc2c2cc(NC(=S)N3CCOCC3)ccc21,-2.05%
14,Cc1nc(NC(=O)C(C)(C)C)sc1[N+](=O)[O-],-0.12%
15,CN(C)C(=O)c1cccc(-c2cnc3c(NC=O)cc(-c4ccc(C(=O)N5CCOCC5)cc4)cn23)c1,-9.18%
16,Cc1ccc2nc(SCC(=O)N3CC(C)OC(C)C3)nc(=O)n2c1 (centres undefined),40.7% (active)
17,Cc1ccccc1C(=O)N[C@H](C(=O)N1CCC[C@H]1C(=O)NCc1ccccc1)C(C)C,-8.79%
18,COC(=O)c1sc(N2CCN(Cc3ccccc3)CC2)nc1N,6.27%
19,CC1CCCN(c2cccc3c2S(=O)(=O)N(Cc2ccc(F)cc2)[C@@H](C)[C@H](c2ccccc2)O3)C1 (some centres undefined),0.02%
20,OCCNc1nc2ccccc2n1-c1ncnc2sc3c(c12)CCC3,1.46%
21,C[C@H](CO)N1C[C@H](C)[C@@H](CN(C)C(=O)Nc2ccccc2F)OCc2cn(nn2)CCCC1=O,-10.4%
22,CC(=O)Nc1cc(-c2ccc(N3CCN(C)CC3)cc2)cn2c(-c3ccc(F)cc3)cnc12,24.7% (active)
23,CC(C)C[C@H](NC(=O)CC1CCCC1)C(=O)N1CCC[C@H]1C(=O)NCc1ccccc1,-6.9%
24,O=C(C(=O)N1CCC(CNS(=O)(=O)Cc2ccccc2)CC1)c1cc2ccccc2o1,-10.9%
25,CCCCCCCCN1C(=O)[C@@H](CC(=O)NCc2ccccc2)C[C@@]2(C(=O)OC)C1=C[C@H](C(C)(C)C)O[C@@H]2C,4.65%

row,Compound,inhibition
1,Nc1nc2c(ncn2[C@@H]2O[C@H](C(=O)N[C@@H](Cc3ccccc3)C(=O)NCc3ccccc3)[C@@H](O)[C@H]2O)c(=O)[nH]1,1.52%
2,CCOC(=O)N1CCN(C(=O)C[C@H]2C[C@@]3(C(=O)OC)C(=C[C@H](C4CCCC4)O[C@@H]3C)N(Cc3ccccc3)C2=O)CC1,-6.46%
3,Nc1ccn([C@@H]2O[C@H](C(=O)N[C@H]3CCCCNC3=O)[C@@H](O)[C@H]2O)c(=O)n1,-4.12%
4,OCCNc1nc(Nc2ccc(Cl)c(Cl)c2)nc2ccccc12,26% (active)
5,C[C@@H]1CN([C@H](C)CO)C(=O)CCCn2cc(nn2)CO[C@H]1CN(C)C(=O)Nc1ccc(N2CCCCC2)cc1,-5.8%
6,CC(C)CNc1cccc2c1S(=O)(=O)N[C@H](CC(C)C)CO2,14.4%
7,O=C(NC1=CC(=O)c2ccccc2C1=O)c1ccccc1,26.4% (active)
8,C=CCNc1nc(N)c(C(=C(C#N)C#N)c2ccccc2)s1,29.1% (active)
9,CCOC(=O)c1ccc(Nc2cc3ccccc3c(=O)[nH]2)cc1,29.1% (active)
10,O=S1(=O)c2ccc(Br)cc2-n2nncc2CN1Cc1cccc(Cl)c1,-4.19%
11,COc1ccc(C(CNC(=O)c2cccc(NS(=O)(=O)c3ccc(C)c(F)c3)c2)N2CCCC2)cc1 (centres undefined),-8.53%
12,CCN1CCN(CCNC(=O)c2ccc3c(c2)NC(=O)/C(=C\c2ccc(OC)c(OC)c2)S3)CC1,25.9% (active)
13,O=C(NCc1ccccc1)[C@@H]1CCCN1C(=O)[C@H]1CCCN1C(=O)c1cccc(Cl)c1,5.06%
14,COc1cccc(CNC(=O)[C@H]2CCCN2C(=O)[C@H]2CCCN2C(=O)c2ccc(F)cc2)c1,-1.31%
15,COc1ccccc1C(=O)N1O[C@]23C=C[C@]14C[C@@H](O)CC[C@]4(C)C2CC[C@]1(C)[C@@H]([C@H](C)/C=C/[C@H](C)C(C)C)CC[C@H]13 (some centres undefined),6.77%
16,O=C(C(=O)N1CCC(CNC(=O)c2cccnc2Cl)CC1)c1cccs1,0.64%
17,CC(=O)C1=C(C)N(Cc2ccc(Cl)cc2)C(=S)NC1c1ccc(F)cc1 (centres undefined),-0.95%
18,c1ccc(-c2cc(-c3nnc4sc(-c5ccccn5)nn34)[nH]n2)cc1,28.1% (active)
19,COC(=O)C1=C(C)N(Cc2ccccc2C(F)(F)F)C(=NCc2ccc(C(F)(F)F)cc2)NC1c1ccc(F)cc1 (centres undefined),8.73%
20,CCn1c2ccccc2c2cc(NC(=O)C/C(C)=N/NC(=O)c3ccccc3N)ccc21,27% (active)
21,COC(=O)Cc1nnn2c1[C@H](C)[C@@H](OC)c1cc(Br)ccc1-2,8.77%
22,NC(=O)c1ncn([C@@H]2O[C@H](C(=O)O)[C@@H](O)[C@H]2O)n1,-8.9%
23,O=C(O)Cn1cnc2c(NCc3ccccc3)ncnc21,-0.64%
24,COc1cc(Nc2nc3ccc(Cl)cc3n3cnnc23)cc(OC)c1OC,-7.78%
25,CC[C@H](C)[C@H]1CNC(=O)C(=O)N1CC1CCN(CCc2ccc(OC)c(OC)c2)CC1,-3.91%

row,Compound,inhibition
1,COC(=O)C1=C(C(=O)OC)C2C=C(C(C)C)C1C(=O)C2(C)O (centres undefined),-14.9%
2,COC(=O)c1ccc(CN2C(=O)[C@]3(OCCC=C[C@H]3C)c3c(Br)cccc32)cc1,8.64%
3,CCCc1ccc(OCc2ccc(C(=O)N/N=C/c3cccc([N+](=O)[O-])c3)o2)c(OC)c1,-0.67%
4,C[C@H]1CN([C@@H](C)CO)C(=O)CCCn2nncc2CO[C@@H]1CN(C)C(=O)Nc1ccc(N2CCN(C)CC2)cc1,6.23%
5,CCCCCCCCN1C(=O)[C@@H](CC(=O)NCCCC)C[C@@]2(C(=O)OC)C1=C[C@H](C(C)(C)C)O[C@@H]2C,-1.77%
6,CC(C)CNc1cccc2c1S(=O)(=O)N[C@H](C)CO2,-1.48%
7,CC1CCN(C(=O)c2ncn3c2C(=O)N[C@@H](C)C3)CC1,1.95%
8,COC(=O)C1=C(C)NC(=S)NC1c1ccc(OC)cc1 (centres undefined),3.47%
9,COc1ccc(-c2ccccc2C2Cc3nnccc3CN2C(=O)Nc2ccccc2)cc1 (centres undefined),-1.04%
10,N#Cc1cccc(C(=O)NCC2CCN(C(=O)C(=O)c3cc4ccccc4o3)CC2)c1,-11.4%
11,Nc1[nH]c(C(=O)c2ccccc2)c(-c2ccc(Cl)cc2Cl)c1C(=O)c1ccccc1,1.42%
12,COCCCNC(=O)C[C@H]1C[C@@]2(C(=O)OC)C(=C[C@H](C(C)(C)C)O[C@@H]2C)N(Cc2ccc3c(c2)OCO3)C1=O,-0.04%
13,C=CC[C@]12C[C@@]3(O[C@H](c4ccc(C(F)(F)F)cc4)N=C3C[C@H](c3ccc(OC)cc3)[C@H]1C)N(C1CCN(Cc3ccccc3)CC1)C2=O,5.12%
14,COC(=O)N1Cc2ccnnc2CC1c1ccccc1Br (centres undefined),7.59%
15,Cc1[nH]nc2c1C(c1ccc(Br)cc1)NC2=O (centres undefined),13.4%
16,COC(=O)c1ccc(NC(=O)C(C)N2C(=O)c3ccccc3C2=O)cc1 (centres undefined),2.27%
17,COc1cc(/C=N/Nc2nn3cnnc3c3ccccc23)cc(OC)c1OC,27.1% (active)
18,O=C(N[C@H](Cc1ccccc1)C(=O)N1CCCN(Cc2cccs2)CC1)[C@H]1O[C@@H](n2ccc(=O)[nH]c2=O)[C@H](O)[C@@H]1O,-8.2%
19,COC(=O)[C@]12C[C@H](CC(=O)NCCC(C)C)C(=O)N(CCc3ccc(OC)c(OC)c3)C1=C[C@H](C(C)(C)C)O[C@@H]2C,10.4%
20,COc1ccc(CNS(=O)(=O)c2cc(Br)ccc2Br)cc1,-8.38%
21,COc1ccc(NC(=O)N(C)C[C@@H]2OCCCC[C@@H](C)Oc3ccc(NC(=O)NC4CCCCC4)cc3C(=O)N([C@H](C)CO)C[C@@H]2C)cc1,-0.3%
22,C[C@H](O)[C@@H]1CN2CCc3ccc(-c4ccc5c(c4)OCO5)cc3[C@@H]2C[C@@H]1N(C)C(=O)C1CCCCC1,-4.95%
23,C[C@H](O)[C@@H]1C(=O)N2CCc3c([nH]c4c(-c5ccc6c(c5)OCO6)cccc34)[C@@H]2C[C@@H]1N(C)C(=O)c1ccco1,-3.66%
24,Cc1cc(NCCc2c[nH]c3ccccc23)ccc1Oc1cccnc1,6.6%
